According to paper PMC5540273 (PLoS ONE, 2017):

Legend:
Settings in all cases: concentration: 1 μM, replicates: in singlicate; n = 1
KIT = tested on: KIT
LATS1 = tested on: LATS1
LATS2 = tested on: LATS2
LCK = tested on: LCK
LIMK1 = tested on: LIMK1
LIMK2 = tested on: LIMK2
LKB1 = tested on: T1, LKB1
T1 construct: gene STK11

LOK = tested on: T2, LOK
T2 construct: gene STK10

LRRK2 = tested on: LRRK2
LTK = tested on: LTK
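Note: KINOMEscan kinase panel screen.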

Row | Compound | %Inh (KIT) [%] | %Inh (LATS1) [%] | %Inh (LATS2) [%] | %Inh (LCK) [%] | %Inh (LIMK1) [%] | %Inh (LIMK2) [%] | %Inh (LKB1) [%] | %Inh (LOK) [%] | %Inh (LRRK2) [%] | %Inh (LTK) [%]
1 | Cn1ccc2ncnc(Oc3ccc(NC(=O)Nc4ccccc4)cc3)c21 | 100 | 16 | 13 | 20 | 1 | 1 | 0 | 94.8 | 24 | 0
2 | COc1ccc(CNC(=O)NC2CCN(c3ccnc(Nc4cc(OC)c(OC)c(OC)c4)n3)C2)cc1 (stereo not shown) [GSK1379748] | 57 | 0 | 11 | 7 | 0 | 0 | 12 | 0 | 0 | 64
3 | NC(=O)c1nnc2ccccc2c1N | 10 | 0 | 0 | 0 | 0 | 5 | 0 | 10 | 75 | 0
4 | O=C(Nc1n[nH]c2nc(-c3nccs3)c(Br)cc12)C1CC1 [SB-742251] | 1 | 24 | 0 | 0 | 0 | 0 | 0 | 0 | 32 | 0
5 | CCCc1ccc(S(=O)(=O)NC2CCN(c3ccnc(Nc4ccc(F)cc4)n3)C2)cc1 (stereo not shown) [GSK1379715] | 12 | 0 | 0 | 0 | 14 | 0 | 0 | 0 | 19 | 4
6 | Cc1ccc(NC(=O)Nc2cc(C(C)(C)C)nn2-c2ccccc2)cc1 [GSK1014915] | 98.6 | 31 | 0 | 24 | 5 | 0 | 0 | 60 | 0 | 67
7 | Cc1ccc(NC(=O)Nc2cccc(Cl)c2)cc1-c1ccc(C(=O)Nc2ccncc2)cc1 [GSK1398468] | 99.6 | 0 | 0 | 25 | 0 | 12 | 0 | 0 | 0 | 7
8 | Cc1ccccc1-n1cnc2c(N)ncnc21 [SKF-97510] | 0 | 0 | 3 | 100 | 16 | 15 | 0 | 0 | 0 | 0
9 | Cn1cncc1-c1ccc2ncnc(Nc3ccc(OCc4ccccc4)cc3)c2c1 [GW320571] | 28 | 0 | 0 | 13 | 18 | 11 | 0 | 2 | 21 | 11
10 | CC1=C(C(=O)Nc2cc3cn[nH]c3cc2F)C(c2ccc(C(F)(F)F)cc2)CC(=O)N1 (stereo not shown) [GSK429286] | 9 | 0 | 39 | 22 | 0 | 0 | 0 | 0 | 12 | 0
11 | Nc1nc(-c2nccs2)c(-c2ccnc3ccccc23)s1 [GW693542] | 0 | 22 | 0 | 13 | 6 | 0 | 0 | 0 | 19 | 4
12 | Nc1ncnc2[nH]c(-c3ccccc3)nc12 [AH5015] | 21 | 0 | 0 | 26 | 15 | 0 | 0 | 0 | 34 | 91.4
13 | COC(=O)c1c(-c2ccccc2)c2cc(C(=O)O)ccc2c(=O)n1Cc1ccccc1 | 93.1 | 22 | 0 | 0 | 1 | 0 | 0 | 0 | 0 | 0
14 | Cc1cc(N2Cc3ccccc3C2)nc(Nc2ccc(S(=O)(=O)N3CCOCC3)cc2)n1.Cl [GSK1669917] | 0 | 29 | 10 | 4 | 0 | 16 | 12 | 0 | 0 | 0
15 | COc1ccc(C2=C(Nc3cccc(C(=O)O)c3)C(=O)NC2=O)cc1 [SB-390765] | 6 | 26 | 20 | 10 | 100 | 0 | 11 | 28 | 0 | 11
16 | Cc1ccc(C(=O)Nc2ccc(Nc3ccnc4cc(-c5ccccn5)ccc34)cc2O)cc1.Cl [GW440146] | 89 | 0 | 0 | 84 | 0 | 2 | 9 | 14 | 4 | 12
